# This is a sample that favours compounds with a hit; in the whole collection about 1.2% have one here.
# RGS4-Gao reg = modulates binding of RGS4 to human Galphao | P09471 | 220,000 tested, 0.33% active | binding response (% of control), % at 10 µM | Multiplexed bead flow cytometry; actives lie on both sides; in the data active means binding response below about 49% or above about 150%; inactive means in between;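 further: fluorescent Galphao activated with aluminum fluoride binding bead-coupled RGS4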
# RGS16-Gao = modulates binding between human RGS16 and Galphao; bead-based flow cytometry RGS16-Galphao binding, fluorescence; actives lie on both sides; O15492+P09471; binding response (% of control), % at 10 µM; 220,000 tested, 0.38% active; call rule not given here;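 further: Galphao activated by GDP with aluminum fluoride before binding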
# Target sequence (O15492 whole entry, looked up): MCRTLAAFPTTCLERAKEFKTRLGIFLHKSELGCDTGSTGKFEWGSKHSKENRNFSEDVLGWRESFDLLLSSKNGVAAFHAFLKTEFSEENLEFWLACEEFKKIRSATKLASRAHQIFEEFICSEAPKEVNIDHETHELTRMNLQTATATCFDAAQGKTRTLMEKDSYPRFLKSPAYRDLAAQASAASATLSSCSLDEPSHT
# Target sequence (P09471 whole entry, looked up): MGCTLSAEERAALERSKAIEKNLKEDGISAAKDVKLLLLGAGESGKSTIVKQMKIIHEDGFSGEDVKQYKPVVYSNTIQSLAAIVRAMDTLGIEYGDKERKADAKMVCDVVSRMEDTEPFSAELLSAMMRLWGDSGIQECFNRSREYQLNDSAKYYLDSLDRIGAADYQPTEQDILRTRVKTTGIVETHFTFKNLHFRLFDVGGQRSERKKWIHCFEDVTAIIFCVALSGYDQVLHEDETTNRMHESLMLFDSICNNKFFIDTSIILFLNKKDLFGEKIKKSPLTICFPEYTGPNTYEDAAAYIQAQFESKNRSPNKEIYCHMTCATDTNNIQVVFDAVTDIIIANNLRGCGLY
# GSH bead fluor = compound fluoresces at 488/530 nm on GSH beads; GSH beads flow cytometry, compound fluorescence 488/530 nm; active compounds read high; fluorescence (KMESF) at 10 µM; 190,000 tested, 0.25% active; in the data active means fluorescence above about 89;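 further: glutathione beads carrying GST-tagged Bcl family fusion proteins plus one bare bead set; values are compound well signal with DMSO vehicle wells as background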
# RGS8-Gao = modulates binding of RGS8 to human Galphao; 220,000 tested, 0.34% active; P09471; multiplexed bead flow cytometry; actives lie on both sides; response (percent of control binding), % at 10 µM; in the data active means response below about 60% or above about 140%; inactive means in between;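 further: Galphao activated as the GDP aluminium fluoride complex binding bead-coupled RGS8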
# Avidin bead fluor = avidin bead compound fluorescence profile; Avidin beads, compound fluorescence 488/530 nm, flow cytometry; active compounds read high; fluorescence (KMESF) at 10 µM; 220,000 tested, 0.38% active; AID 1775; in the data active means fluorescence above about 47
# RGS7-Gao = regulators of human RGS7-Galphao interaction; Multiplexed bead flow cytometry, RGS7-Galphao binding; actives lie on both sides; 220,000 tested, 0.35% active; AID 1439; binding response (% of control), % at 10 µM; in the data active means binding response below about 49% or above about 150%; inconclusive means no clear call, values can overlap the other calls; inactive means in between;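 further: fluorescent Galphao held in activated GDP-AlF4 state binding bead-coupled RGS7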
# Starred values were filed as active, the others as inactive; ? = inconclusive; . = no result given; [ ] = remark or other dose.
SMILES,RGS4-Gao reg,RGS16-Gao,GSH bead fluor,RGS8-Gao,Avidin bead fluor,RGS7-Gao
O=C(C1=C[C@@H](C2CC2)C[C@@H](OCCCCO)O1)N1CCN(Cc2ccc3c(c2)OCO3)CC1,106,108,18,105,6,107
CSc1cccc(NC(=O)CSc2nnc(C)s2)c1,98,93,109*,98,6,101
Cc1ccccc1CC1(CO)CCCN(C(=O)CCCN2CCCCC2=O)C1 (stereo unspecified),97,101,10,102,8,91
FC(F)(F)c1cc(-c2ccccc2)nc(NC2CCCC2)n1,107,105,37,105,16,107
CC1Oc2ccccc2N(CC(=O)NCC2CCCO2)C1=O (stereo unspecified),102,104,20,102,54*,108
Cc1cccc(NC(=O)COC(=O)CCc2ccc(S(=O)(=O)N3CCOCC3)cc2)c1C,98,99,14,100,11,100
COc1cc(N2CCCC2)c(OC)cc1/C=C(/C#N)c1ccc(Br)cc1,130,170,74,95,59*,129
COc1ccccc1CNC(=O)Cn1cnc2ccccc2c1=O,131,166,234*,123,6,122
CCC(C)NS(=O)(=O)c1ccc(OCC(=O)Nc2ccc3c(c2)OCO3)cc1 (stereo unspecified),91,96,13,100,12,94
Cc1ccccc1NC(=S)NCc1ccccc1,106,103,21,103,8,106
CCn1c(COc2ccc(=O)n(-c3ccccc3)n2)nnc1SCc1cccc(OC)c1,-20*,-13*,12,13*,-1,-3.1*
Cc1nc2ccccc2c(=O)n1NC(=O)c1ccccc1[N+](=O)[O-],102,106,22,104,49*,114
CCOC(=O)C1=C(c2ccccc2)N(C)C(=O)NC1c1ccc(OC(F)F)c(OC)c1 (stereo unspecified),104,107,13,100,56*,123
COc1cc(-c2nc(C)c(C(C)=O)n2O)ccc1OCC(=O)Nc1ccc(F)cc1,104,98,18,99,10,98
c1ccc2c(c1)CCCC2NC1=NCCC1 (stereo unspecified),105,106,256*,100,11,105
O=C(Nc1ccc2c(c1)OCO2)N1CCN(c2ncc(C(F)(F)F)cc2Cl)CC1,103,100,257*,104,8,105
CC(C)(C)c1ccc(CS(=O)CC(O)CO)cc1 (stereo unspecified),104,106,12,105,8,105
COC(=O)COc1ccc(S(=O)(=O)Nc2ccccc2C(=O)OC)cc1,111,108,39,104,63*,146
O=c1c2ccccc2c(C=Nc2cccc(O)c2)c(O)n1-c1ccc2c(c1)OCO2,85,100,12,98,57*,93
NC(=O)NC(Cc1ccccc1)C(=O)Nc1ccc(S(N)(=O)=O)cc1 (stereo unspecified),99,103,253*,101,7,103
Cc1ccc2c(c1)CCCN2C(=O)c1ccncc1,102,102,29,97,131*,143
CN1CCN(C(=O)C(C(=O)c2ccc(F)cc2)n2ccccc2=O)CC1 (stereo unspecified),108,113,35,107,59*,116
Cc1c(N=Cc2c(O)n(Cc3ccco3)c(=O)c3ccccc23)c(=O)n(-c2ccccc2)n1C,99,102,136*,101,4,100
OC[C@@H]1CCCN1Cc1cn(-c2ccccc2)nc1-c1ccc2c(c1)OCO2,104,97,17,102,4,104
Cc1ccc(S(=O)(=O)Nc2nonc2C)cc1,38*,29,33,34*,4,31*
SMILES,RGS4-Gao reg,RGS16-Gao,GSH bead fluor,RGS8-Gao,Avidin bead fluor,RGS7-Gao
CCOC(=O)c1c(-c2cccc([N+](=O)[O-])c2)csc1NC(=O)C1CCCCC1,96,100,166*,99,4,97
S=C(NCCc1ccccc1)N1CCn2cccc2C1c1cccnc1 (stereo unspecified),101,105,18,101,23,100
COc1cc(C2C3=C(CCCC3=O)Nc3[nH]n(-c4ccccc4)c(=O)c32)ccc1OC(C)=O (stereo unspecified),97,100,11,99,14,99
CCC(Sc1ccc(C(=O)O)cc1)C(=O)O (stereo unspecified),102,100,21,101,50*,106
COc1cc(-c2nnc(Sc3ccc(C(F)(F)F)cc3[N+](=O)[O-])o2)cc(OC)c1OC,106,103,19,103,72*,106
OCCNc1cnc2ccccc2n1,107,108,10,105,10,?
O=C1NC(=O)/C(=C\c2ccc(OCc3cccc(C(=O)O)c3)c(Cl)c2)N1,97,96,15,97,7,93
O=C(Nc1cccc2ccccc12)NC1CCS(=O)(=O)C1 (stereo unspecified),96,116,17,100,58*,128
CS(=O)(=O)N1CCC(C(=O)Nc2ccc(F)cc2F)CC1,104,100,24,101,79*,118
C=CCn1c2ccccc2c2nnc(SCC(=O)NC(C(=O)OC)C(C)C)nc21 (stereo unspecified),123,121,23,96,119*,139
COc1ccccc1C1C(C(=O)NCc2ccccc2)=C(C)Nc2ncnn21 (stereo unspecified),100,98,49,100,6,98
O=[N+]([O-])c1ccc(Cl)c(/C=N/Nc2nc(N3CCOCC3)nc(N3CCOCC3)n2)c1,104,21,61,83,354*,92
Cc1nc2ccccc2n1CC(O)Cn1c(C(F)(F)F)nc2ccccc21 (stereo unspecified),-28*,-16*,11,7.0*,-3,-8.4*
Cc1ccc(C)c(N2CCN(c3ccncc3N)CC2)c1,102,105,.,105,2,?
NCCCC(=O)O,103,116,20,105,7,103
CCOCCCNC(=O)c1ccc(N2CCOCC2)c(NS(=O)(=O)c2ccc(OC)cc2)c1,108,101,14,104,6,100
O=Cc1cn(-c2ccc(F)cc2)c2ccccc12,104,128,16,108,12,101
OCC#CCSc1nnc(-c2ccncc2)o1,102,100,251*,101,17,100
Nc1nc(-c2ccc(Cl)cc2)nc(-c2ccc(Cl)cc2)n1,104,100,.,102,7,?
Cc1nc(NCc2ccco2)c2c(C)c(C)sc2n1,96,93,25,96,11,90
Cc1nc(C#N)c(N/N=C/c2c(F)cccc2Cl)o1,69,71,14,80,5,68
CC1CC2(CCCCC2)N2C(=O)C(=O)c3cccc1c32 (stereo unspecified),41*,28,12,43*,3,29*
CC(C)(C)NC(=O)c1cccc(NC(=O)c2ccco2)c1,98,80,99*,90,4,95
COc1cc2c(cc1OC)CN(C(=O)c1sc(-c3cnccn3)nc1C)CC2,95,95,.,99,3,?
